sEH inhibitor = soluble epoxide hydrolase inhibitors, primary screen, biochemical, human sEH | AID 707, 2007 | hit rate 0.34% among 91,000 | inhibition, % at 2 µM | recombinant human sEH enzymatic activity assay | Bifunctional epoxide hydrolase 2 (Homo sapiens), P34913; in the data active = inhibition above about 80%
Target sequence (P34913 whole entry, looked up): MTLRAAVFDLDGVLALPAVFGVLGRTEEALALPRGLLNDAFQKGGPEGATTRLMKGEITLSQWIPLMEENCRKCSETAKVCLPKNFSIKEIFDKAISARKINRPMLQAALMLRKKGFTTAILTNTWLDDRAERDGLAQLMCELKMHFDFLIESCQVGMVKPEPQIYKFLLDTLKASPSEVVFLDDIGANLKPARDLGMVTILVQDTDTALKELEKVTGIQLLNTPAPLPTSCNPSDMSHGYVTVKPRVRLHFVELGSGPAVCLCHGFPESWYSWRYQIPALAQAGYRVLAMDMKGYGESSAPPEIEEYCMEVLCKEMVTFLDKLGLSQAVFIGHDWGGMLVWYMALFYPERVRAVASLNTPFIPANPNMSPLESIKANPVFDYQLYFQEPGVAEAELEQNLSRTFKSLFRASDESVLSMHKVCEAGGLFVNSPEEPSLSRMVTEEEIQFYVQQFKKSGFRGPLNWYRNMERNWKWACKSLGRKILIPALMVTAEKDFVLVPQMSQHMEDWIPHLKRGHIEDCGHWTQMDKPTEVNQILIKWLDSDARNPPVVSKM
sEH act = soluble epoxide hydrolase activators, primary screen, biochemical, human sEH; Bifunctional epoxide hydrolase 2 (Homo sapiens), P34913; purified human sEH enzymatic activity, activator screen; activation, % at 2 µM; hit rate 0.04% among 91,000; in the data active = activation above about 37%
IL1B NFkB pot = enhancers of NFkB p65 translocation in HUVEC – imaging, IL-1B stimulus, high-content imaging, primary screen | HUVEC IL-1B NFkB p65 nuclear translocation imaging | activation, % at 2 µM | hit rate 0.3% among 94,000;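 active = activation above 40%, about the mean plus 3 SD, also judged a hit on visual image review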;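 note: percent activation is computed from the nuclear over cytoplasmic p65 intensity ratio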
NFkB transloc inh = inhibitors of IL-1B driven NFkB p65 nuclear import, primary screen, imaging, HUVEC, IL-1B stimulus, high-content imaging. HUVEC IL-1B NFkB p65 nuclear translocation imaging. inhibition, % at 2 µM. hit rate 0.43% among 94,000;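 active = inhibition above about 30% together with a positive call from visual inspection of the well image, limit read from the data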;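 note: nuclear over cytoplasmic p65 intensity ratio measured by imaging; 0% = IL-1B stimulated DMSO wells and 100% = unstimulated DMSO wells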
IL1B cytotox = cytotoxicity in IL-1B stimulated HUVEC, primary screen, cytotoxicity control for IL-1B NFkB translocation project, imaging, Hoechst nuclear count, IL-1B stimulus; HUVEC cell count loss; cell count reduction, % at 2 µM; hit rate 0.41% among 94,000;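 active = cell count reduction more than 3 SD above the screen-wide mean, cut at about 70% in these data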;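 note: normalized per plate to untreated control cells as the no-loss baseline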
Active calls of the source: *; nt = no result shown. Sampled rows, rich in hits. Any-hit rate of the full collection: about 1.2%.

SMILES	sEH inhibitor	sEH act	IL1B NFkB pot	NFkB transloc inh	IL1B cytotox
COc1cccc(OCC(=O)NN=C2c3ccccc3-c3ccccc32)c1	-0.7	-0.5	15.8	-15.8	-13.3
O=C(CSc1nnc(-c2ccccc2)n1Cc1ccco1)Nc1ccc2c(c1)OCCO2	nt	nt	4.6	-4.6	1.4
Cc1cc(C)nc(-n2nc(C)cc2NC(=O)c2cccc(S(=O)(=O)N3CCCCC3)c2)n1	nt	nt	2.9	-2.9	-6.0
CCc1ccc(N2CC(C(=O)OCC(=O)NC3CCS(=O)(=O)C3)CC2=O)cc1 (stereo not drawn)	0.6	-2.5	-24.3	24.3	91.6*
O=C(Nc1ccc(Cl)c(Cl)c1)N1CCSCC1	81.7*	-81.5	-0.9	0.9	-25.8
CCN(CC)Cc1nc2c(c(=O)[nH]1)C1(CCCCC1)Cc1ccccc1-2	-7.5	5.5	-4.8	4.8	89.6*
COc1cc(CNC2CCC(C)C2)cc(OC)c1 (stereo not drawn)	-0.2	0.0	10.5	-10.5	89.3*
COc1ccc(N=C2S/C(=C\c3ccc(N4CCOCC4)o3)C(=O)N2CCc2c[nH]c3ccccc23)cc1	12.0	-9.5	-48.2	48.3*	8.2
CCOc1cc(/C=C\c2[nH]c(=O)[nH]c(=O)c2[N+](=O)[O-])ccc1OC(C)CC (stereo not drawn)	13.6	-11.8	47.5*	-47.5	-67.4
O=C(COc1ccc(Cl)cc1Cl)NNC(=S)Nc1ccc(F)cc1	27.5	-27.6	nt	nt	nt
CC(C)c1ccc(OCC(O)CN2CCN(c3ccccc3)CC2)cc1 (stereo not drawn)	-7.8	8.5	-6.2	6.2	1.8
O=C(CN1CCOc2ccccc21)NC1CCCCCCC1	86.5*	-86.7	7.5	-7.5	-3.9
Cc1c(Br)c([N+](=O)[O-])nn1C(C)C(=O)Nc1ccc2c(c1)OCO2 (stereo not drawn)	-7.6	9.5	6.8	-6.8	-20.2
COC(=O)c1cc(OC)c(OC)cc1NC(=O)c1c(-c2ccccc2Cl)noc1C	-3.9	3.5	6.2	-6.2	-2.8
COc1cc(NC(=O)c2cc3ccccc3o2)c(OC)cc1Cl	-4.9	3.6	-99.5	99.5*	78.1*
Cn1c(C(=O)OC(C(=O)NC2CCCCC2)c2ccncc2)cc2sccc21 (stereo not drawn)	-5.6	7.8	7.0	-7.0	5.4
CCCCNC1C(CC)C(CCC)C(C#N)(C#N)C1(C#N)C#N (stereo not drawn)	-48.4	44.5*	-1.7	1.7	-66.7
Clc1ccc(OCCCCSc2ncccn2)cc1	-5.2	3.3	0.6	-0.6	-9.5
Cc1nc(-c2ccccc2)sc1C(=O)CSc1ccc(F)cc1	2.1	0.1	-36.0	36.0*	-20.9
O=C(COC(=O)c1ccc(S(=O)(=O)NCc2ccco2)cc1)NC1CCCCCC1	90.4*	-90.3	9.0	-9.0	-1.0
CC(Nc1ccccc1)c1cc(Cl)ccc1O (stereo not drawn)	-5.7	9.2	-91.3	91.3*	89.0*
Cc1cccc2c1-c1sc(C(=O)Nc3nccs3)cc1CO2	-51.7	52.6*	5.5	-5.5	3.0
CCc1ccc(OCC(=O)NC(=S)Nc2ccc(S(=O)(=O)NC3CCCCC3)cc2)cc1	23.6	-21.2	-0.4	0.4	-12.6
CCOC(=O)COc1ccc(Br)cc1C1NC(=O)NC(C)=C1C(=O)NCc1ccccc1 (stereo not drawn)	-1.1	4.0	-14.0	14.0	-1.0
COc1cccc(COc2nc3c(c(=O)n(C)c(=O)n3C)n2C)c1	1.1	-1.1	-37.9	37.9*	12.4
SMILES	sEH inhibitor	sEH act	IL1B NFkB pot	NFkB transloc inh	IL1B cytotox
O=[N+]([O-])c1cc(/C=N\Nc2nccs2)ccc1O	-1.4	2.3	15.2	-15.2	6.5
Cn1c(/C=N/c2nc3ccccc3[nH]2)nc2ccccc21	-3.1	3.4	3.5	-3.5	-36.7
Cn1ncc(Br)c1C(=O)OCC(=O)Nc1nc(-c2ccccc2)cs1	-14.4	13.5	-4.9	4.9	5.2
Cc1csc(NC(=O)CSc2nnc(CCNC(=O)c3cccs3)n2C)n1	3.1	-6.4	-99.2	99.2*	88.8*
COc1cccc(-c2csc(N3CCN(C(=S)Nc4ccccc4)CC3)n2)c1	-6.2	9.4	-7.8	7.8	-18.6
Cc1ccc2nc(/C(C#N)=C\c3ccc([N+](=O)[O-])o3)[nH]c2c1	-1.8	2.5	-37.5	37.5*	-36.3
CCOC(=O)CSc1nnc(Cc2ccccc2)n1CC1CCCO1 (stereo not drawn)	-1.0	-1.1	52.1*	-52.1	13.6
CC(C)(C)C(=O)/C(=C\c1ccc([N+](=O)[O-])cc1)n1cncn1	4.2	-1.5	-68.9	68.9*	48.5
COCCN(CC(=O)NCc1ccccc1)C(=O)CCC(=O)Nc1nccs1	9.0	-10.2	40.6*	-40.6	2.5
CCOC(=O)/C(=C/c1c2ccccc2cc2ccccc12)NC(=O)c1ccccc1	-6.1	8.2	-96.6	-5.7	91.8*
COC(=O)C(O)(CC(=O)Nc1ccc(Cl)cc1F)C(F)(F)F (stereo not drawn)	5.9	-0.7	-31.9	31.9*	29.5
Cn1c(SCC(=O)Nc2ccc3nc(SCC(=O)N4CCCC4)sc3c2)nnc1-c1ccc(N)cc1	-22.6	22.2	4.3	-4.3	-6.9
C=CCSc1nc(NC)c2sccc2n1	9.5	-8.9	0.9	-0.9	8.1
Cn1c(=O)oc2cc(S(=O)(=O)N3CCN(Cc4ccc5c(c4)OCO5)CC3)ccc21	nt	nt	-11.4	11.4	87.4*
CCOc1ccc(OCCSc2nc3ccccc3o2)cc1	-4.5	2.4	-41.9	41.9*	3.9
CC(C)CN1C(=O)c2ccc(C(=O)NCc3ccc4c(c3)OCO4)cc2C1=O	81.4*	-81.7	1.9	-1.9	-6.7
Cc1nc(CNS(=O)(=O)c2ccc3c(c2)OCCO3)cs1	1.6	1.2	59.4*	-59.4	-10.6
CCOC(=O)c1cnc(SCC(=O)Nc2nc(C)c(C)s2)nc1N	2.9	-2.6	-14.5	14.5	-18.9
O=S(=O)(c1ccc2c(c1)OCCO2)N1CCN(Cc2ccc3c(c2)OCO3)CC1	-0.3	-0.9	4.3	-4.3	-7.1
COc1ccc(NC(=O)Cn2nc(C(F)(F)F)c3c2CCCC3)c(OC)c1	-7.2	3.6	13.2	-13.2	-32.1
CCOc1ccc(C(CCc2ccccc2)NC(=O)c2ccccc2)cc1OCC (stereo not drawn)	7.8	-8.0	11.0	-11.0	0.0
Cn1c(N)c(C(=O)COC(=O)CCc2c[nH]c3ccccc23)c(=O)n(C)c1=O	-9.3	12.8	54.9*	-54.9	-2.6
COc1ccc2c(c1)-c1c(ssc1=S)C(C)(C)N2	-3.7	1.8	-20.3	20.3	93.9*
O=C(NCCC1=CCCCC1)c1ccc2c(c1)N(Cc1ccccc1)C(=O)CS2	82.0*	-82.5	8.7	-8.7	-7.5
COC(=O)c1sc2ccccc2c1-n1cccc1C(=O)C(=O)Nc1ccccc1	2.7	3.1	2.4	-2.4	3.2
O=C(Nc1ccccc1)OCCNC(=O)c1ccccc1	-23.6	21.7	40.0*	-40.0	-65.6
CC(C)OCCCNS(=O)(=O)c1ccc2ccccc2c1	-21.3	19.7	0.4	-0.4	27.4

Screening data as filed in PubChem.
